Screens: PubChem, National Center for Advancing Translational Sciences (NCATS)
Abeta rescue = restores growth of yeast expressing A-beta42 peptide | yeast expressing A-beta42, growth rescue, OD600, 48 h; response scale: 0% DMSO, 100% iron-clioquinol control | Potency, µM (doses to about 46.1 µM), hits mostly activators | 410,000 tested, 0.063% active; further: potency means the concentration at half of the fitted maximal effect; nearly all actives have a fitted effect of over 55% in size
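Yeast growth medium received pinned compounds, then yeast cells expressing toxic A-beta were added; plates incubated at 30 C for 48 hr. Growth read as absorbance at 600 nm, normalized to DMSO and equimolar FeCl3 plus clioquinol controls.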
aSyn rescue = rescues yeast growth from alpha-synuclein toxicity; Yeast expressing alpha-synuclein, growth rescue, BacTiter-Glo, 24 h; Potency, µM (titrated, usually from 46.1 µM), inactives show top-dose growth rescue (activation), most hits filed as activators; 370,000 tested, 0.14% active; AID 652106; further: potency means the concentration at half of the fitted maximal effect; % of control where 0% means no effect; nearly all actives have a fitted effect of over 65% in size
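Galactose-induced alpha-syn yeast (OD600=0.02, raffinose-pregrown) + pinned cpd, 24 hr, 30 deg C; growth by BacTiter-Glo luminescence. Growth restoration scores as activation.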
TDP-43 yeast inh = inhibitors of TDP-43 toxicity in yeast | TDP-43 expressing yeast growth rescue, BacTiter-Glo, 24 h | Potency, µM (doses to about 46.1 µM), for inactives: at the highest dose growth rescue (activation), usual class: activators | 410,000 tested, 1.8% active; further: potency means the concentration at half of the fitted maximal effect; % of control where 0% means no effect; nearly all actives have a fitted effect of over 50% in size
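In this qHTS, compounds that restore growth of yeast expressing TDP-43 appear as activators. Cells (OD600=0.02, galactose medium, raffinose-pregrown) are incubated with compound 24 hr at 30 deg C and growth is quantified by BacTiter-Glo.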
FUS yeast rescue = rescues growth of FUS-expressing yeast. S. cerevisiae FUS-expressing, growth rescue, OD600, 24 h. AID 1347120. Potency, µM (series often up to 76.6 µM), actives largely listed as activators. 390,000 tested, 0.24% active;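 further: potency means the concentration at half of the fitted maximal effect; plate controls were DMSO vehicle for no effect and reference control for full effect; nearly all actives have a fitted effect of over 55% in size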
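Yeast FUS proteinopathy model; galactose-induced FUS (2%), starting OD 0.005. Cpds in dilution series, 24hr, 30C, 99% humidity. Abs 600 nm growth. Pos ctrl CP55940 (top 92uM final); neg ctrl DMSO.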
pAkt inh = Akt phosphorylation inhibition; Neuro2A IGF-stimulated pAkt S473 HTRF, 20 min; hits give low values; 360,000 tested, 0.32% active; AID 651550; activity change, % for hits at 50 µM; in the data active means activity change below about -80%; inconclusive means mostly about -51% to -80%; further: on the % scale 0 is the no-effect control and ±100 the full control effect
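Single-point screen (50 µM final compound) in Neuro2A cells stimulated 20 min with 6 nM IGF at 37 deg C. After lysis, Ser473-phosphorylated Akt read by HTRF (ex 330 nm, em 615/665 nm) as the 665/615 ratio.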
Active calls of the source: *; i = inactive; u = inconclusive; x = no result shown; [ ] = remark or other dose. Compounds with a hit are over-represented: about 2.3% of the library has one in this group of screens. Unless noted, the call rests on the fitted dose curve; in most records, active means well fitted curve in the direction sought with a large enough effect; inconclusive means small, poorly fitted or top-dose-only effect, or another doubt; inactive means no such curve, though single readings can be large; an effect the other way counts as inactive or inconclusive.

SMILES	Abeta rescue	aSyn rescue	TDP-43 yeast inh	FUS yeast rescue	pAkt inh
O=C(/C=C/c1c(F)cccc1Cl)c1ccc(F)cc1	i	-14%	5%	i	i
COc1ccccc1-n1c(SCC(=O)O)nc2c(sc(=S)n2-c2ccccc2C)c1=O	i	-2%	-1%	i	i
O=S(=O)(c1ccc(Cl)cc1)c1nc(-c2cccs2)oc1SCc1ccccc1F	i	x	18%	i	x
COc1cccc(Cc2nc3ccccc3nc2SCC(=O)NCCc2ccccc2)c1	i	x	25%	i	x
Cc1cc(Cl)ccc1OC(C)C(=O)N1CCCN(C(=O)C(C)Oc2ccc(Cl)cc2C)CC1 (centres undefined)	i	u	32µM*	u	i
CCCCn1c(=O)c2oc3ccccc3c2n(CC(=O)Nc2cccc(Cl)c2)c1=O	i	x	12%	i	x
COc1ccc(-c2cc(NC(C)=O)c3ncc(-c4cccc(C(F)(F)F)c4)n3c2)c(OC)c1	i	23%	13µM*	u	i
COc1ccc(Oc2c(OC)cc([N+](=O)[O-])c3ncccc23)cc1	i	3%	35µM*	i	i
CN(C(=O)c1ccc2c(c1)C(=O)N(CCC1=CCCCC1)C2=O)C1CCCCC1	i	7%	22µM*	i	i
CSc1cc(-c2ccncc2)nc(-c2ccc(Cl)cc2)c1	i	11%	11µM*	i	i
Oc1sc(C=Nc2ccccc2)c2ccccc12	i	6%	u	i	i
CCCn1c(=O)c2sccc2n2c(CCCC(=O)N3CCN(c4ccccc4)CC3)nnc12	i	x	5%	i	x
CC(=O)c1cccc(NC(=S)NC(=O)c2ccc(Br)cc2)c1	i	2%	12%	x	i
C/C(=N\NC(=O)COc1ccccc1-c1ccccc1)c1ccccn1	i	18µM*	u	i	i
CN(C)c1ccc(/C=C/c2cccc3cc4ccccc4nc23)cc1	x	-88%	x	x	x
C=CCOc1ccc(CNc2ccc(NC(=O)CCC)cc2)cc1OCC	i	-10%	16%	x	i
O=C(Nc1cc(Cl)cc(Cl)c1)c1cc(S(=O)(=O)NC2CCCC2)ccc1F	i	x	20µM*	i	x
COc1ccccc1-c1cc(-c2ccc(O)cc2)nc(N)c1C#N	i	-9%	32µM*	i	i
COc1cccc(NC(=O)COc2cc(O)c3c(c2)OC(C)(C)CC3=O)c1	i	1%	18µM*	i	i
C=CCn1c(O)c(N=NC(=S)Nc2ccccc2F)c2ccccc21	u	-5%	0%	i	i
O=C(COC(=O)/C=C/c1ccc(Cl)c(Cl)c1)NC1CCCC1	i	-13%[1.84 µM]	10µM*	i	i
CC(C)OC(=O)CSc1nc(N)c(C#N)c(-c2cccs2)c1C#N	i	-1%	10%	i	i
COc1cccc(-n2cc(C(=O)Nc3cc(OC)c(OC)c(OC)c3)c3ccccc3c2=O)c1	i	x	16%	i	x
COc1cccc(C(=O)Nc2cccc(NC(=O)c3ccccc3Cl)c2)c1	i	-1%	u	u	i
COc1ccc(CNC(=O)Cc2c(C)c3ccc(O)cc3oc2=O)cc1	i	x	11%	i	x
SMILES	Abeta rescue	aSyn rescue	TDP-43 yeast inh	FUS yeast rescue	pAkt inh
O=C(NCCc1csc(-c2ccc(C(F)(F)F)cc2)n1)c1cccs1	i	-14%	22µM*	u	i
O=C(NNC(=S)Nc1cccc(C(F)(F)F)c1)c1cccc(Cl)c1	i	-7%	8.9µM*	i	i
CCCCCCSc1nsc(NC(C)=O)n1	i	2%	u	i	i
Cc1ccc(NC(=O)C2(C)CCN2C(=O)c2ccccc2CCc2ccccc2)cc1C (centres undefined)	i	14%	20%	i	x
Fc1cccc(Cn2ccc(-c3ccc4c(c3)OCO4)n2)c1	i	-14%	13µM*	i	i
Cc1ccc(O)c(N)c1	i	-11%	17%	i	i
CCCCN(CC)C(=O)c1nn(C)c2c1CSc1ccccc1-2	i	x	u	i	x
COc1ccc(N2CC3=C(C2=O)C(c2ccc(O)c(OC)c2)NC(=O)N3C)cc1 (centres undefined)	i	-1%	8%	i	x
